± gives the standard deviation of the averaged measurements. Targets with the largest changes are over-represented here; the source holds about 6,200 in all.
Compound: Nc1ncnc2c1ncn2[C@@H]1O[C@H](COP(=O)(O)OP(=O)(O)NP(=O)(O)O)[C@@H](O)[C@H]1O [adenylyl imidodiphosphate]
Assay: NP40-soluble protein abundance relative to vehicle (solubility fold change) (ratio); higher = more soluble protein in presence of AMP-PNP
Outline: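 Jurkat crude lysate (Dounce-homogenised) was treated with eight concentrations from 0.1 to 10 mM for 10 min at room temperature, then 3 min at 37 °C. It was solubilised with 0.8% NP40 and benzonase (60 min, 4 °C) and ultracentrifuged, and the supernatant was TMT-labelled for LC-MS/MS. Intensities were vsn-normalised, and the value is the fold change against the NP40-processed vehicle per replicate, from three independent experiments.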

Chain of UniProt P36405 (P36405 whole entry): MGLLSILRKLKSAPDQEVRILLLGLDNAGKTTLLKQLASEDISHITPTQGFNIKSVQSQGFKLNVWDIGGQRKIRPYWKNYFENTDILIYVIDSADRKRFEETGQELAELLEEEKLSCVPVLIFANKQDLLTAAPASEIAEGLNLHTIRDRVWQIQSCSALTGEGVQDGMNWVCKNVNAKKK
Chain of UniProt P17096 (P17096 whole entry): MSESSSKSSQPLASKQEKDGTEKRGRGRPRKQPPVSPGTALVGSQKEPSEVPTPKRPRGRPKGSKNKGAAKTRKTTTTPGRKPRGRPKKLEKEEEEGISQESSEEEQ
Chain of UniProt P18433 (P18433 whole entry, looked up): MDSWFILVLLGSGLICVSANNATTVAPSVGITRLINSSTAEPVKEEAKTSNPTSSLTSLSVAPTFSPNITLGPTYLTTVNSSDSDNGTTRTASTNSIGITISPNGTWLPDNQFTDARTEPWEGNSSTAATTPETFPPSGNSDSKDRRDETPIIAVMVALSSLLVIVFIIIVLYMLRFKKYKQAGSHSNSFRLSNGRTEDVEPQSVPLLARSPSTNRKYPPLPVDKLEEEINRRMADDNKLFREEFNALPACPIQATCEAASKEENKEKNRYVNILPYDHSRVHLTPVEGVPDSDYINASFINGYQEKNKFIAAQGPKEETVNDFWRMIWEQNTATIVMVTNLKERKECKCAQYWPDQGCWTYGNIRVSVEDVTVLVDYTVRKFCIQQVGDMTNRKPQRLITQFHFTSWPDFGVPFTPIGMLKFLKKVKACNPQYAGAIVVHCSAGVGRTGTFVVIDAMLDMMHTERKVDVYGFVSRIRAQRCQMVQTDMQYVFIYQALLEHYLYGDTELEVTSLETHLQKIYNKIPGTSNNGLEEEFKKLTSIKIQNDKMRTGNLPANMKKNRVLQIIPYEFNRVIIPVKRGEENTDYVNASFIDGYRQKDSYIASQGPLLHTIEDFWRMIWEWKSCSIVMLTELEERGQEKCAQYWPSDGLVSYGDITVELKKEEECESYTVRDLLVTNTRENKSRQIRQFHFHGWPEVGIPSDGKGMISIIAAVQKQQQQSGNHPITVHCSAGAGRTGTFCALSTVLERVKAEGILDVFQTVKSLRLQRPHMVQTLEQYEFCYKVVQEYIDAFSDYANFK
Chain of UniProt P50552 (P50552 whole entry): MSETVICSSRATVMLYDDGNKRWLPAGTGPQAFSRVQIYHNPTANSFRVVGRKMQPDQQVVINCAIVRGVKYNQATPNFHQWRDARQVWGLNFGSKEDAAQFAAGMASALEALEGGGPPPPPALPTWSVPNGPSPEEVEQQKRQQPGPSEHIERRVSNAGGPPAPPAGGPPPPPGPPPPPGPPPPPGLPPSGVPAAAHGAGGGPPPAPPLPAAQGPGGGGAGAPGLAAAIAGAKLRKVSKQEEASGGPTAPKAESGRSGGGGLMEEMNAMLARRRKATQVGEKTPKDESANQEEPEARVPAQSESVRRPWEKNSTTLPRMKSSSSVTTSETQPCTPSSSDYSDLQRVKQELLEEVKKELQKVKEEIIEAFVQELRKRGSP
Chain of UniProt P05423 (P05423 whole entry): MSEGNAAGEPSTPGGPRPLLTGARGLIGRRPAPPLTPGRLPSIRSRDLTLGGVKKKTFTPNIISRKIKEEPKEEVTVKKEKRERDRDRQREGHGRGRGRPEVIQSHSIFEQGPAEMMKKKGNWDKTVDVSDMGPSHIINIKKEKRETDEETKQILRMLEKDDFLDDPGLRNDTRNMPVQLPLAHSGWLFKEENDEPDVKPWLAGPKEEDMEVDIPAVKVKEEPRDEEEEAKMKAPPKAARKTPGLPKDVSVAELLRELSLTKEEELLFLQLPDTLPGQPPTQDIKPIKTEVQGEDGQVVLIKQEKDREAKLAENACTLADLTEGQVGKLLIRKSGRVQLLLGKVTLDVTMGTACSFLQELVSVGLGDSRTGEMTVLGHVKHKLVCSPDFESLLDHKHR
Chain of UniProt P01112 (P01112 whole entry, looked up): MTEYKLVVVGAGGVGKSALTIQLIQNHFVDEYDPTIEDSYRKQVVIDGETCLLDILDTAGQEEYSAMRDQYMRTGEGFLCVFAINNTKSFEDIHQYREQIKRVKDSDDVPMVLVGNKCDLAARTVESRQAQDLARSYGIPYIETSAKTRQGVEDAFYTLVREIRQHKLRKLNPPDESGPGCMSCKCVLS
Chain of UniProt P53384 (P53384 whole entry): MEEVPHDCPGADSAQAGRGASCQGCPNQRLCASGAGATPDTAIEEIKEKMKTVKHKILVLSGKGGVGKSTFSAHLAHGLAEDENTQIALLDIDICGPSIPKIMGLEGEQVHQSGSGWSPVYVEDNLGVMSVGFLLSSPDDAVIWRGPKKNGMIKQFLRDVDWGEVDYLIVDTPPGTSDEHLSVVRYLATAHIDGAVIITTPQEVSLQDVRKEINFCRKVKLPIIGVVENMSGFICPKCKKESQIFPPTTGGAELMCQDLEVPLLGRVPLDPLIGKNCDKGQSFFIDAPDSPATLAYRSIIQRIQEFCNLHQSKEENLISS
Chain of UniProt P42696 (P42696 whole entry): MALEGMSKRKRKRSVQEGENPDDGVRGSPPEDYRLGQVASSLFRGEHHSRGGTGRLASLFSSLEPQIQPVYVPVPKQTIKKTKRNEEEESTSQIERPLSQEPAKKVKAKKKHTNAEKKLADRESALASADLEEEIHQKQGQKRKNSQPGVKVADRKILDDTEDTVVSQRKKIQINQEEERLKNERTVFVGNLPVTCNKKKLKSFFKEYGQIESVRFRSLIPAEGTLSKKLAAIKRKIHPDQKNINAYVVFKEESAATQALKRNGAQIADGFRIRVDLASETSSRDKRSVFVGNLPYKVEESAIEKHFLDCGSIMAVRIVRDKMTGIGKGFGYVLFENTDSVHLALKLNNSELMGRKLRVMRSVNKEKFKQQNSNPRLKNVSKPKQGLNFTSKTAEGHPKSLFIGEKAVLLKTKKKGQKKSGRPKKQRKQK
Chain of UniProt Q00013 (Q00013 whole entry): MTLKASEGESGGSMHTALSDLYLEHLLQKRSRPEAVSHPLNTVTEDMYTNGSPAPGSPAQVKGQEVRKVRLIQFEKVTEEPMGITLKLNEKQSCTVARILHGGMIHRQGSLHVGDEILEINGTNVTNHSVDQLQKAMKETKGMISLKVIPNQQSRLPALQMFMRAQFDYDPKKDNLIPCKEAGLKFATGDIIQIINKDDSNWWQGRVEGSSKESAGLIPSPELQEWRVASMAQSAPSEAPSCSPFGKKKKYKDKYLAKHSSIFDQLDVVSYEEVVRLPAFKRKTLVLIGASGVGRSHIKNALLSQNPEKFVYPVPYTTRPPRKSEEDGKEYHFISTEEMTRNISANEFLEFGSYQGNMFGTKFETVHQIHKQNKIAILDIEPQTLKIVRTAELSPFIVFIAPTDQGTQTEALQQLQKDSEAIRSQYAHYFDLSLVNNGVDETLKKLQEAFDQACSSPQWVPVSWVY
Chain of UniProt P17301 (P17301 whole entry): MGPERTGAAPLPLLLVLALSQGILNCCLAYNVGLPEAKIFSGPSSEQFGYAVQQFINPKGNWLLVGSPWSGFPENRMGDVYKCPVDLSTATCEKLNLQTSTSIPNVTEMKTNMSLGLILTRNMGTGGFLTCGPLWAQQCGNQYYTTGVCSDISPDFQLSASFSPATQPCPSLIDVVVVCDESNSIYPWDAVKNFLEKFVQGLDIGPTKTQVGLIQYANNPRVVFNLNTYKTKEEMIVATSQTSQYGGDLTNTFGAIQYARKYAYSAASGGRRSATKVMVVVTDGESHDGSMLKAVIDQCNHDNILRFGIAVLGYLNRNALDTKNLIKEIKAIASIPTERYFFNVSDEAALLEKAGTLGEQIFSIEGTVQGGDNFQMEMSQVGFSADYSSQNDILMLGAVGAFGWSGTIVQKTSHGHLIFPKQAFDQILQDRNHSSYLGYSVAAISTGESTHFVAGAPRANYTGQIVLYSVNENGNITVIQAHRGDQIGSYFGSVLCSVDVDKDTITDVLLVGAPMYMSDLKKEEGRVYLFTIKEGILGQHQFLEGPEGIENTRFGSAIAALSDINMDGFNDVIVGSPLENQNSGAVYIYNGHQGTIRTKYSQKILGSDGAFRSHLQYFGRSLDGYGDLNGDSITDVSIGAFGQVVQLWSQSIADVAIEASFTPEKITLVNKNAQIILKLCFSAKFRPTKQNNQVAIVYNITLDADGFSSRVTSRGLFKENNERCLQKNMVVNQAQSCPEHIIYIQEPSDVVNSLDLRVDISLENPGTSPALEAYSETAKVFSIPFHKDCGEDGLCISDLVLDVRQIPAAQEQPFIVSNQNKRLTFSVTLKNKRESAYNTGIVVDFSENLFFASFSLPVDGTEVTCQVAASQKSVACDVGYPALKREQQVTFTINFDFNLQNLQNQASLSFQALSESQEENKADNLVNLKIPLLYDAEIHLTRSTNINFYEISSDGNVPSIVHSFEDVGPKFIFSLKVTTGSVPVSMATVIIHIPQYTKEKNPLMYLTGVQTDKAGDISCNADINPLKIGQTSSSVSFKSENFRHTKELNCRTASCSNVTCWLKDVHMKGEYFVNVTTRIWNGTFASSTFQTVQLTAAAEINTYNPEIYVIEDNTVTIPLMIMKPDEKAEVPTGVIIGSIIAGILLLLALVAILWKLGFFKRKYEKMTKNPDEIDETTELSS
Chain of UniProt P10746 (P10746 whole entry): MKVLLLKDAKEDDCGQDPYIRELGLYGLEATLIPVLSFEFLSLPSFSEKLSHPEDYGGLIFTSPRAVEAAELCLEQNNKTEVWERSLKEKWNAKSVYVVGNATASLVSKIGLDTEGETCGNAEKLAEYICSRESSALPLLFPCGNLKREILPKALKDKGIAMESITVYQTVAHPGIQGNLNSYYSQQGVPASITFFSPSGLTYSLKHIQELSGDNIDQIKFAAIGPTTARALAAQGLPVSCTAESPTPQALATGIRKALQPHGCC

Target	NP40-soluble protein abundance (concentration: 1mM)	NP40-soluble protein abundance (concentration: 2mM)	NP40-soluble protein abundance (concentration: 4mM)	NP40-soluble protein abundance (concentration: 6mM)	NP40-soluble protein abundance (concentration: 8mM)	NP40-soluble protein abundance (concentration: 10mM)
ITGA2 (UniProt P17301)	0.9944 ± 0.0014	1.02 ± 0.084	0.988 ± 0.024	1.019 ± 0.0071	1.01 ± 0.025	1.04 ± 0.011
UniProt P18433|P18433-2|P18433-3|P18433-4	1.029 ± 0.0089	1.03 ± 0.027	1.03 ± 0.032	0.987 ± 0.023	1.02 ± 0.018	1.03 ± 0.036
POLR3D (UniProt P05423)	0.982 ± 0.017	1.01 ± 0.02	0.993 ± 0.035	0.961 ± 0.041	0.971 ± 0.037	0.998 ± 0.065
UniProt O94763	1.05 ± 0.048	1.13 ± 0.06	1.05 ± 0.05	1.02 ± 0.1	0.962 ± 0.063	1.02 ± 0.059
UniProt P62857	0.941 ± 0.041	0.993 ± 0.078	0.919 ± 0.069	0.837 ± 0.071	0.74 ± 0.057	0.847 ± 0.092
MPP1 (UniProt Q00013)	1.01 ± 0.015	0.964 ± 0.035	1.01 ± 0.028	0.978 ± 0.028	1.01 ± 0.048	0.986 ± 0.034
VASP (UniProt P50552)	1.02 ± 0.03	1.09 ± 0.078	1.03 ± 0.033	1.01 ± 0.015	0.999 ± 0.046	0.9961 ± 0.0094
UniProt Q01826|Q01826-2	1.03 ± 0.033	1.07 ± 0.05	1.03 ± 0.051	0.985 ± 0.037	0.985 ± 0.026	1.01 ± 0.05
UniProt P01112	1.06 ± 0.026	1.04 ± 0.016	1.03 ± 0.021	1 ± 0.062	1.06 ± 0.021	1.01 ± 0.025
DNAJC3 (UniProt Q13217)	0.978 ± 0.031	0.9648 ± 0.0063	0.973 ± 0.011	1.01 ± 0.014	0.985 ± 0.021	0.999 ± 0.022
UniProt P53384|P53384-2	0.979 ± 0.025	0.969 ± 0.057	1 ± 0.031	0.982 ± 0.022	0.97 ± 0.014	0.96 ± 0.063
IGFBP2 (UniProt P18065)	1.03 ± 0.034	1.03 ± 0.058	1.01 ± 0.067	0.966 ± 0.0077	0.991 ± 0.021	0.957 ± 0.014
VPS26A (UniProt O75436)	0.946 ± 0.045	0.861 ± 0.062	0.895 ± 0.019	0.872 ± 0.032	0.931 ± 0.046	0.829 ± 0.02
UROS (UniProt P10746)	1.04 ± 0.012	1.03 ± 0.015	1 ± 0.045	0.99 ± 0.029	0.975 ± 0.051	0.982 ± 0.075
UniProt P17096|P17096-2	1.01 ± 0.076	1.19 ± 0.19	1.12 ± 0.047	1.29 ± 0.057	1.31 ± 0.088	1.74 ± 0.29
ARL3 (UniProt P36405)	0.9899 ± 0.0033	0.945 ± 0.031	0.995 ± 0.048	0.988 ± 0.052	1.03 ± 0.041	0.99 ± 0.042
UniProt P55060|P55060-3	1 ± 0.012	1.02 ± 0.11	0.987 ± 0.032	1.01 ± 0.04	0.985 ± 0.027	1.02 ± 0.04
UniProt O95251|O95251-4	1.11 ± 0.031	1.17 ± 0.06	1.18 ± 0.063	1.2 ± 0.073	1.25 ± 0.077	1.36 ± 0.088
RBM34 (UniProt P42696)	1.07 ± 0.069	1.12 ± 0.044	1.15 ± 0.082	1.23 ± 0.12	1.23 ± 0.12	1.36 ± 0.16
UniProt P09651-2|P09651	1.04 ± 0.11	1.09 ± 0.075	1.09 ± 0.11	1.14 ± 0.15	1.18 ± 0.15	1.25 ± 0.18
UniProt P36639|P36639-2|P36639-3|P36639-4	1 ± 0.037	0.988 ± 0.059	1.09 ± 0.085	1.03 ± 0.022	1.07 ± 0.012	1.06 ± 0.065
